# Only some compounds are listed: those with a hit (about 8% of all), similar ones and a draw of the others.
# Coupling enz: qHTS Assay for Inhibitors of Fructose-1,6-bisphosphate Aldolase from Giardia Lamblia: Coupling assay counterscreen; coupling enzyme system counterscreen, AmpLite Red fluorescence; activity change, negative = inhibition, % at 58.2 µM, hits read low; hit rate 0.67% among 290,000; AID 2472, 2010; in the data active = activity change below about -30%
#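 Fluorescence at 525 nm excitation and 598 nm emission measured inhibition of the coupled detection system without aldolase. Compounds (at 57.5 uM final) were preincubated 10 min at room temperature with coupling enzyme reagent before a 20 min substrate/AmpLite Red step.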
# Gal4-VP16 FLuc: VP16 counterscreen qHTS for inhibitors of ROR gamma transcriptional activity; Drosophila S2 Gal4-VP16 UAS-luciferase, luminescence, 20 h; Potency, µM (titrated, usually from 53.6 µM), inactives show top-dose activity, negative = inhibition, hits mostly inhibitors; hit rate 3.5% among 310,000; AID 2546, 2010;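 also: Gal4-VP16 expression switched on by copper sulfate through the metallothionein promoter; potency is read from the fitted curve at half-maximal effect; nearly all actives have a fitted effect of over 50% in size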
# TSHR antag: Antagonists of the Thyroid Stimulating Hormone Receptor: HTS campaign. TSHR-expressing cells, TSH-stimulated cAMP HTRF, 2 h; active compounds read low. activity change, negative = inhibition, % at 11.5 µM. Thyrotropin receptor (Homo sapiens), P16473. hit rate 0.2% among 330,000;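 active = activity change below a set negative limit, meaning inhibition stronger than a set level, cut at about -70% in these data; inconclusive = activity change between two set negative limits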
#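 Cell-based HTRF cAMP assay; TSHR cells + compound, TSH EC80 (4nM final), 2 h, 37 deg C. Lysis with anti-cAMP cryptate and cAMP-d2, 30 min RT, read 665/620 nm.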
# ELG1 repair inh: qHTS screen for small molecules that inhibit ELG1-dependent DNA repair in human embryonic kidney (HEK293T) cells expressing luciferase-tagged ELG1; HEK293T ELG1-luciferase reporter, luminescence, 16 h; DNA damage induced by 5-fluorouridine; Potency, µM (titrated, usually from 46.1 µM), for inactives: at the highest dose activity change, negative = inhibition, actives largely listed as inhibitors; hit rate 2.3% among 330,000; AID 504467, 2011; also: potency is read from the fitted curve at half-maximal effect; nearly all actives have a fitted effect of over 55% in size
#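 HEK293T cells expressing luciferase-tagged ELG1 (2,000/well) received 5-Fluorouridine plus compound or DMSO for 16 hr at 37 °C. Luciferase was read by ONE-Glo luminescence after 30 min at room temperature.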
# RORgamma inh: qHTS for inhibitors of ROR gamma transcriptional activity; Nuclear receptor ROR-gamma (Mus musculus), P51450; Drosophila S2 Gal4-RORgamma UAS-luciferase reporter, 20 h; Potency, µM (top dose mostly 53.6 µM), for inactives: at the top dose activity change, negative = inhibition, usual class: inhibitors; hit rate 5.4% among 310,000; also: potency is read from the fitted curve at half-maximal effect; nearly all actives have a fitted effect of over 60% in size
#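 A Gal4/UAS one-hybrid system in insect cells: metallothionein-promoter Gal4–ROR gamma fusion plus Photinus luciferase reporter. Copper sulfate 700 uM final, 20 hr ambient incubation, luminescent detection after 10 min with reagent.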
# * marks the source's active call; other numbers are inactive results; ? = inconclusive; . = not tested or not shown; [ ] = remark or other dose. Unless noted, calls follow the shape of the dose curve; as a rule, active = well fitted curve in the direction sought with a large enough effect; inconclusive = small, poorly fitted or top-dose-only effect, or another doubt; inactive = no such curve, though single readings can be large; an effect the other way counts as inactive or inconclusive. % is scaled to controls: 0 for no effect and ±100 for the full control effect.
SMILES,Coupling enz,Gal4-VP16 FLuc,TSHR antag,ELG1 repair inh,RORgamma inh
CCC1=NN(C(=O)c2ccc(Cl)cc2)C(O)(c2ccccc2)C1 (stereo not given),6,10µM*,-8,-18%,?
S=c1[nH]nc(C2CCCCC2)n1/N=C/c1ccccn1,-22,-10%[10 µM],-6,12%,-13%
O=C(CN(Cc1ccco1)C(=O)c1cc(=O)[nH]c2ccccc12)Nc1ccccc1Br,-3,-16%,-11,21µM*,36%
FC(F)(F)c1ccccc1NC(=S)N1CCc2ccccc2C1,3,?,-10,15µM*,16µM*
Cc1cc(C)cc(N=Cc2ccc([N+](=O)[O-])s2)c1,-21,18µM*,12,?,?
CCOc1cc(C(=O)N/N=C/c2ccoc2)cc(OCC)c1OCC,.,11%,2,6%,0%
CC#CCOCC/C=C1/c2ccccc2C(OC)C1C (stereo not given),1,-1%[10 µM],.,.,-1%[10 µM]
NC(=S)c1ncc(C(F)(F)F)cc1Cl,-4,1%,29,-6%,-36%
CCOC(=O)C1CCN(C(=O)CCCn2nc(C)c3c(C)n(-c4ccc(C)cc4)nc3c2=O)CC1,0,-3%,-14,-5%,-3%
COc1ccc(Cn2c(C)nc3ccc([N+](=O)[O-])cc3c2=O)cc1,0,-11%,-10,?,?
Cn1c(C(C#N)C(=O)c2ccco2)nc2ccccc21 (stereo not given),-1,6.3µM*,-5,?,?
COc1cccc(Cn2c(=O)c(-c3cccs3)nc3cnc(N4CCOCC4)nc32)c1,-1,-6%,.,.,24%
O=S(=O)(NC(=S)NC1CCCCC1)c1ccccc1,-7,?,2,13%,4.5µM*
CC(NC(=O)C(=O)N1CCCCC1)C(c1cccs1)N1CCN(C)CC1 (stereo not given),.,-7%,49,?,-3%
